Experimental data published in PubChem BioAssay (NCI).
About 83,000 compounds went through this panel and 20% of them were active in at least one assay; those are over-represented in the sample as a whole.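 96-well plates, one dose, 48 hours. Percent growth reported; active if below 10.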 Calls of active or inactive are those of the source.

Test system: U251 CNS
Assay: NCI-60 one-dose screen, 48 h (100 = growth as untreated, 0 = no growth, -100 = all killed)
Conditions: 10 µM unless noted

SMILES | growth
O=C(Nc1ccc(CN2CCOCC2)c(C(F)(F)F)c1)c1nc2ccc3[nH]ncc3c2c2c1CCCC2 | 92% (inactive)
CC(C)[C@H]1CCC2=C3CC[C@]45OC(=O)[C@@]6(CCC(C)(C)C[C@H]64)CC[C@@]5(C)[C@]3(C)CC[C@@]21C | 66.5% [100 µM] (inactive)
Cc1ccc2c(c1)/C(=N\N=C/c1cn(C(C)C)c3ccccc13)C(=O)N2 | 63.6% (inactive)
COc1ccc(C(=O)c2nccc3cc(OC)c(OC)cc23)cc1OC | 98.6% (inactive)
Nc1cc(C(=O)O)[nH]c(=S)n1 | 95% (inactive)
CC1(C)CC[C@]2(C(=O)O)CC[C@]3(C)C(=CC[C@@H]4[C@@]5(C)C/C(=C/c6cccnc6)[C@H](O)C(C)(C)[C@@H]5CC[C@]43C)[C@@H]2C1 | -8.69% [100 µM] (active)
ClC1=C(Cl)C(Cl)=C(Cl)C1=Cc1ccccc1 | -50.3% (active)
CCCCC(CCCCCC(CCCC)C1NC(C)Cc2cc(OC)c(OC)cc21)C1NC(C)Cc2cc(OC)c(OC)cc21 (configuration not stated) | -94.7% (active)
COc1ccccc1S(=O)Nc1ccccc1 (configuration not stated) | 91% (inactive)
Cc1cnc(N)nc1OCC(C)(C)CNC(=O)c1cccc(-c2ccc(S(=O)(=O)Nc3ccc4c(c3)N(C(=O)C3CC3)CCC4)cc2)c1 | 59.4% (inactive)
C=C(C)[C@@H]1CC[C@]2(COC(=O)c3ccccc3C(=O)O)CC[C@]3(C)[C@H](CC[C@@H]4[C@@]5(C)CC[C@H](OC(=O)c6ccccc6C(=O)O)C(C)(C)[C@@H]5CC[C@]43C)[C@@H]12 | 4.32% [100 µM] (active)
Cc1cc(N2CCCCCC2)nc(N2CCN(CC(=O)Nc3ccc4c(ccn4Cc4ccccc4)c3)CC2)n1 | 39.2% (inactive)
CC1(C)C(=O)/C(=C\c2cccnc2)C[C@]2(C)[C@H]3CC[C@@H]4[C@H]5[C@H](C(=O)/C=C/c6cccnc6)CC[C@]5(C(=O)O)CC[C@@]4(C)[C@]3(C)CC[C@@H]12 | -82.3% [100 µM] (active)
CCN(CC)CCSC(=O)C(O)(c1ccccc1)C1CCCC1 (configuration not stated) | 108% (inactive)
O=C(NNc1ccc(-c2ccccc2)nn1)c1ccccc1 | 101% (inactive)
Cc1cc2c(C(C)C)c(O)c(O)c(C=NCc3ccoc3)c2c(O)c1-c1c(C)cc2c(C(C)C)c(O)c(O)c(C=NCc3ccco3)c2c1O | 25.6% (inactive)

SMILES | growth
c1ccc(-c2nnc(-c3c[nH]c4ncccc34)s2)cc1 | 93.2% (inactive)
Cc1ccc(-c2cc(-c3ccc(C)cc3)nc(NCCNc3ccnc4cc(Cl)ccc34)n2)cc1 | -84.4% (active)
Cn1cc(-c2noc(C(=O)c3cn(C)c4ncccc34)n2)c2ccccc21 | 89.2% (inactive)
Cc1cc(NN=C(c2ccc(O)cc2)c2ccc(O)cc2)c([N+](=O)[O-])cc1[N+](=O)[O-] | 49.4% (inactive)
O=C(C[n+]1ccn(CC(OCc2ccc(Cl)cc2Cl)c2ccc(Cl)cc2Cl)c1)c1ccc(F)cc1 (configuration not stated) | -81.7% (active)
COc1cc(-c2nc(SCCC(C)C)nc(Nc3ccc(S(N)(=O)=O)cc3)c2C#N)cc(OC)c1OC | 31.5% (inactive)
CC(C)=CCC[C@](C)(O)[C@H]1CC[C@]2(C)[C@@H]1CC[C@@H]1[C@@]3(C)CC[C@H](OC(=O)CCC(=O)O)C(C)(C)[C@@H]3CC[C@]12C | 2.41% [100 µM] (active)
C=C(C)[C@@H]1CC[C@]2(C)[C@H](CC[C@@H]3[C@@H]([C@@](C)(O)CCC=C(C)C)CC[C@]32C)[C@@]1(C)CCC(=O)O | -16.7% [100 µM] (active)
O=C(CCN1CCCCC1)c1ccc2ccccc2c1 | 93.3% (inactive)
O=C(N/N=C/c1c(Cl)cccc1Cl)c1cccc(Nc2ccnc(C(F)(F)F)c2)c1 | 89.6% (inactive)
CCc1ccc(C2=C/C(=C/c3ccccc3)C(=O)N2CCc2ccc(S(N)(=O)=O)cc2)cc1 | 99.7% (inactive)
COc1cc2c(cc1OCCCCCOc1ccc(-n3c(C)nc4ccccc4c3=O)cc1)N=C[C@@H]1CCCN1C2=O | 3.85% (active)
CCN(CCO)CCC(=O)c1ccc([N+](=O)[O-])cc1 | 98.1% (inactive)
COc1c(B(O)O)cccc1-c1nc2ccc3[nH]ncc3c2c2c1CCC2 | 66.1% (inactive)
Cc1ccc(-c2cc(O)c(-c3ccc(C)cc3C)cc2O)c(C)c1 | 38.2% (inactive)
C=C(C)[C@@H]1CC[C@]2(c3ncc(C)o3)CC[C@]3(C)[C@H](CC[C@@H]4[C@@](C)(CCC#N)[C@H](C(=C)C)CC[C@]43C)[C@@H]12 | -82.4% [100 µM] (active)
